# Shown are actives, neighbours in structure and some others; about 3.4% of the full set was active somewhere.
# ADAM10 inh = ADAM10 inhibition, QFRET primary screen | O14672 | recombinant ADAM10, EDANS/DABCYL FRET peptide cleavage, 3 h | inhibition, % at 7 µM | 0.62% of 370,000 active | AID 720582;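 active = inhibition above a per-campaign cutoff equal to the mean of compounds falling between control-based bounds plus 3 SD, cut at about 20% in these data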
# KLK7 zymogen act = activates the human kallikrein-7 zymogen; AID 652039; 0.9% of 370,000 active; P49862; purified proKLK7, EDANS-DABCYL substrate fluorescence; 100% is mature enzyme control, 0% vehicle; activation, % at 7 µM;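 active = activation above the mean of all tested compounds plus 3 SD, computed per campaign excluding outliers beyond control limits, cut at about 13% in these data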
# NRP1-CendR mod = modulators of CendR peptide binding to human neuropilin-1; inhibition, % at 25 µM; 0.85% of 360,000 active; FAM-RPARPAR peptide binding to NRP-1, fluorescence polarization;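 active = inhibition or corrected inhibition above about 18%, plus a signal ratio from 0.5 to 1.5, limit read from the data, passing the limit was not always enough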
# ADAM17 inh = inhibits human ADAM17; recombinant ADAM17, EDANS/DABCYL FRET peptide cleavage; 0.83% of 370,000 active; inhibition, % at 6.95 µM;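 active = inhibition above the mean of compounds lying between control limits plus 3 SD, set per campaign, cut at about 8.5% in these data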
# Target sequence (P78536 215-824 limits assumed): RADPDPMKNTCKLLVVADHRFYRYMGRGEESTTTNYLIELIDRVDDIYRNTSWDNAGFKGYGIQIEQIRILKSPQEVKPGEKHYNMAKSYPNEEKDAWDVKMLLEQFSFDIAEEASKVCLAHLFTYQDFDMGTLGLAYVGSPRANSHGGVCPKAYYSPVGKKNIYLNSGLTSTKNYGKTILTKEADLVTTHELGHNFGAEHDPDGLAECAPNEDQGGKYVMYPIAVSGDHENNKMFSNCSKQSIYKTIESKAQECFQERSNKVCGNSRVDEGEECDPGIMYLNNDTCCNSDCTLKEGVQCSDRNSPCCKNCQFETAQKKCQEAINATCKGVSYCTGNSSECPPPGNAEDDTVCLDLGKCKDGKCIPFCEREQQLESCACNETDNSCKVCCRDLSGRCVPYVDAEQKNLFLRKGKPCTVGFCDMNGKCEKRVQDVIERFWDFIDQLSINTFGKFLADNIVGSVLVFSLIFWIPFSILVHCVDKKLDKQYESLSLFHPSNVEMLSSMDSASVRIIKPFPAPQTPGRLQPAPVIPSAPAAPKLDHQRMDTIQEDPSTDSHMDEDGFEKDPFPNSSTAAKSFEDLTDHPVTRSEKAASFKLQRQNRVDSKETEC
# sPLA2-III inh = Inhibits HGIII-sPLA2 liposome hydrolysis, primary screen. 0.56% of 370,000 active. inhibition, % at 12.2 µM. AID 743126. Q9NZ20. QFRET BODIPY PC-A2 liposome hydrolysis, fluorescence;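 active = inhibition above mean plus 3 SD of compounds lying within the high and low control bounds, cut at about 19% in these data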
# proKLK7 act conf = confirmation of human kallikrein-7 zymogen activators; shares compounds with KLK7 zymogen act; purified proKLK7, EDANS-DABCYL substrate fluorescence; scaled: vehicle 0, mature enzyme 100; activation, % at 7 µM; 68% of 3,200 active;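 active = activation, as change over the incubation, above the mean of all tested compounds plus 3 SD, cut at about 13% in these data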
# EDANS-DABCYL int = counter-screen for kallikrein-7 activators: EDANS-DABCYL optical interference | shares compounds with KLK7 zymogen act | EDANS-DABCYL substrate fluorescence interference, no enzyme, 4 h; solvent 0%, active enzyme control 100% | activation, % at 7 µM | 80% of 3,200 active | AID 686952;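 active = activation above the all-compound mean plus 3 SD, ignoring values outside control-based bounds, cut at about 4.8% in these data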;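 also: value is the 4 h activation minus the activation read at time zero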
# EDANS interf = optically interferes with EDANS-DABCYL fluorescence, kallikrein-7 activator counter-screen; shares compounds with KLK7 zymogen act; EDANS-DABCYL peptide fluorescence interference, no enzyme; EC50, µM; 20% of 250 active; AID 720493;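 active = compounds that raise the fluorescence signal in this interference counterscreen, with EC50 at or below 10 µM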;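 also: intact quenched peptide substrate alone read at 355 nm excitation and 520 nm emission; signal is fluorescence gain from T0 to T4 after four hours at room temperature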
# Numbers stand for hits; i = inactive; nt = no result given.
SMILES,ADAM10 inh,KLK7 zymogen act,NRP1-CendR mod,ADAM17 inh,sPLA2-III inh,proKLK7 act conf,EDANS-DABCYL int,others
CC(C)N(C(=O)[C@H]1C[C@H](CC(=O)NCCc2ccccn2)C(=O)N2CCc3c([nH]c4cc(-c5ccco5)ccc34)[C@]12C)C(C)C,i,184,i,i,i,29,30,
COc1cccc(Nc2nc3cc(OC)ccc3cc2C#N)c1,i,29.4,i,i,i,56.0,60.5,
Nc1nc2c(ncn2[C@@H]2O[C@H](C(=O)NCCCN3CCCC3=O)[C@@H](O)[C@H]2O)c(=O)[nH]1,i,i,nt,i,i,nt,nt,
Cc1ccc(-c2[nH]c(-c3ccc(C(=O)O)cc3)nc2-c2ccccc2)cc1,i,32.7,i,i,i,67.2,68.6,
CCCc1cc(NCCCN(C)C)n2c(nc3ccccc32)c1C#N,i,83.4,i,i,i,i,20.4,
CCOC(=O)C1=CN(Cc2cccc(F)c2)S(=O)(=O)NC1c1ccccc1 (stereo not given),i,i,i,i,i,nt,nt,
CC1Nc2ccccc2C(=O)N1NS(=O)(=O)c1ccccc1 (stereo not given),i,21.4,i,i,i,i,4.5,
CC(C)NC(=O)c1cc2c(=O)n3ccccc3nc2s1,i,75.5,i,i,i,75.4,81.4,
C=CCNC(=O)c1cc2c(=O)n3ccccc3nc2s1,i,51.9,i,i,i,58.7,68.8,
Cc1cccn2c(=O)c3cc(C(=O)NC4CCS(=O)(=O)C4)sc3nc12 (stereo not given),i,21.7,i,i,i,52.7,42.6,EDANS interf=i
CN(C)C=Nc1ccc2nc3c(cc2c1)[nH]c1ccccc13,i,49.4,i,i,i,49.7,40.9,EDANS interf=i
CCOCCC(=O)Nc1ccc2c(c1)c(=O)n(C)n2-c1ccccc1F,i,20.7,i,i,i,21.0,21.7,
O=C(NCCc1c[nH]c2ccccc12)[C@H](Cc1c[nH]c2ccccc12)NC1(C(=O)NC2CCCCC2)CCCCCCC1,i,nt,nt,i,i,nt,nt,
CCNC(=O)N(C)[C@H]1C[C@H]2c3[nH]c4ccccc4c3CCN2C[C@H]1[C@H](C)O,i,16.7,i,i,i,i,i,
O=C(O)c1ccccc1OC(=O)C12CC3CC(CC(C3)C1)C2,i,i,i,i,i,nt,nt,
Cc1ccc(S(=O)(=O)NN2C(=O)c3ccccc3NC2c2cccc(O)c2)cc1 (stereo not given),i,i,i,i,i,nt,nt,
Cc1ccc(-c2c(NC(=O)C3CC3)nc3ncccn23)cc1,i,23,nt,i,i,30,35,
Cc1ccc(-c2c(C(=O)N/N=C/c3ccc4c(c3)OCO4)nnn2-c2nonc2N)cc1,i,194.7,i,i,i,71.0,75.0,
COc1cc(/C=N/Nc2nc(Nc3ccccc3)nc(-n3nc(C)cc3C)n2)cc(OC)c1OC,i,i,i,i,i,nt,nt,
O=C(NC1CCCCCC1)c1cc2c(=O)n3ccccc3nc2s1,i,25.1,i,i,i,15.9,7.9,EDANS interf=i
CC(C)CCNc1c(-c2cccs2)nc2ccccn12,i,144,i,i,i,i,i,
O=C(CSc1nnc(COc2ccccc2)n1-c1ccccc1)Nc1ccc2c(c1)OCO2,i,i,nt,i,i,nt,nt,
C[C@H](O)[C@H](O)[C@H]1CNc2nc(N)[nH]c(=O)c2N1,i,i,i,i,i,nt,nt,
COc1cccc(CNS(=O)(=O)c2cc3c(cc2Br)CC(C)N3C(C)=O)c1 (stereo not given),i,i,nt,i,i,nt,nt,
O=C(Nc1c(F)c(F)c(F)c(F)c1F)OC[C@@H]1CSCCS(=O)(=O)N1,i,i,nt,i,i,nt,nt,
COCCCNC(=O)c1c(N)n(-c2cccc(S(N)(=O)=O)c2)c2nc3ccccc3nc12,i,19.7,i,i,i,i,i,
CCCCC(O)(CCCC)C(=O)NN(C(=O)OCC)c1ccccc1,i,i,i,i,i,nt,nt,
COc1ccc(OC)c(CN2C(=O)c3ccnn3CC2(C)c2nnnn2C2CCCC2)c1 (stereo not given),i,i,nt,i,i,nt,nt,
